# According to PMC4336329 (PLoS ONE, 2015):
# The whole screen tested about 310,000 compounds, of which about 14,000 (4.5%) showed an effect of 50% or more. Effects have a minus sign here. The sample holds strong results, similar compounds and a random draw of the others, so the mix is not that of the screen.
# Target: human ether-à-go-go-related gene (hERG) potassium channel (human, UniProt Q12809)
# Assay: primary screen, population patch clamp on CHO cells stably expressing hERG; higher = less effect of the substance
# 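Note: peak tail current of the secondary pulse compared with the same well before compound.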
# Sequence of human ether-à-go-go-related gene (hERG) potassium channel (Q12809 whole entry, looked up): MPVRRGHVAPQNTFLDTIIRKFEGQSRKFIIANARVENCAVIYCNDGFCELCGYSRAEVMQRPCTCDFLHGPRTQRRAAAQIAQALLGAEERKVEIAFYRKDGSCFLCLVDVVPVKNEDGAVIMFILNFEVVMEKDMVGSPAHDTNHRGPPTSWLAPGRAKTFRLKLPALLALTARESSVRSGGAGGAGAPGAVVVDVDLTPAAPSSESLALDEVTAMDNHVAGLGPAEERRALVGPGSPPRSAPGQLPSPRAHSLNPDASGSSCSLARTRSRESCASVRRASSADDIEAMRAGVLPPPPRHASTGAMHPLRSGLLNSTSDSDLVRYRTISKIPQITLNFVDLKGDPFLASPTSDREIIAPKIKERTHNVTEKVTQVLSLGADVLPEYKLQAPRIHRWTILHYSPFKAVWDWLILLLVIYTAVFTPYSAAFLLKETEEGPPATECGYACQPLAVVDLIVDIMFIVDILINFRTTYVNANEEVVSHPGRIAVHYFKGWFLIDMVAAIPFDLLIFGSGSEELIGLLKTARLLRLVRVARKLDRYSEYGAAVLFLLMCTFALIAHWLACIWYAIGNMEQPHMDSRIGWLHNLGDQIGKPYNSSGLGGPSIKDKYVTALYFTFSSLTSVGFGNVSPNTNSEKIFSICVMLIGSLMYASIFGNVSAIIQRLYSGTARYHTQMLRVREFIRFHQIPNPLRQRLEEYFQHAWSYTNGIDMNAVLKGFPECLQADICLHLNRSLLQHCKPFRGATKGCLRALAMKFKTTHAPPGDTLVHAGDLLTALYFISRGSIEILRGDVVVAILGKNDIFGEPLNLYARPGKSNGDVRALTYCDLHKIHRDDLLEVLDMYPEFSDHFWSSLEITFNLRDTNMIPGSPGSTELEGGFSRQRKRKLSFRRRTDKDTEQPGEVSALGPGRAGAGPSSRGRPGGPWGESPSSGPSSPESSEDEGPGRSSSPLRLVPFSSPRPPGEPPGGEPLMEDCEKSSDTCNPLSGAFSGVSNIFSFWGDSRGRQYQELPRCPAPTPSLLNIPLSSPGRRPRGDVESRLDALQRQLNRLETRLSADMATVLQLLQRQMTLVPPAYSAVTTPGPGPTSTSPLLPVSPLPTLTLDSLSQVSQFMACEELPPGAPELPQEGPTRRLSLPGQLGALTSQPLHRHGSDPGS
row,Structure (SMILES),"hERG current change (%, negative = inhibition) at 10uM [%]"
1,Cc1ccc(C(=O)c2coc3ccc(O)c(CN4CCN(C)CC4)c23)cc1,-51.2
2,COc1ccc(S(=O)(=O)NC(C)C(=O)O)cc1 (centres unmarked),1.62
3,CC(C)(C)c1cc(Cl)ccc1OCCOCCN1CCCC1.O=C(O)C(=O)O,-45.8
4,COc1cc(CCCN2C(=O)C(=O)NC[C@@H]2CC2CCCCC2)cc(OC)c1OC,4
5,Cn1cc(Cl)c(-c2nc3ccccc3[nH]2)n1,-1.45
6,CNC(=O)NC(=O)COC(=O)CCCOc1ccc(OC)cc1,20.5
7,CCOC(=O)c1sc2nc(C)nc(NC3CCC(O)CC3)c2c1C (centres unmarked),2.9
8,CC(C)c1ccc(OCc2ccc(C(=O)NN3CCN(C)CC3)o2)cc1,-31.7
9,O=C(N/C(=C/c1ccc(Br)cc1)C(=O)N1CCOCC1)c1ccc(Br)o1,-70.2
10,CN1CCN(c2nc3ccccn3c(=O)c2/C=C(\C#N)S(=O)(=O)c2ccccc2)CC1,-24.9
11,CNc1nc(-c2ccc3c(c2)CCN3C(=O)CC(C)(C)C)c(C)s1,38
12,Cc1ccccc1NC(=O)CCc1nnc2ccc(N3CCC4(CC3)OCCO4)nn12,8.74
13,C/C(=N\NC(=O)c1ccc(CN2CCOCC2)cc1)c1cccc([N+](=O)[O-])c1,-19.5
14,CN(Cc1nc2ccc(F)cc2[nH]1)Cc1nc(CC2CC2)no1,-12.3
15,O=C(c1cccs1)N(CCN1CCCCC1)CC1CCCN(C2CCCC2)C1 (centres unmarked),1.03
16,COCCn1c(SCC(=O)N2CC(=O)Nc3ccccc32)nc2ccccc2c1=O,-26.9
17,COC(=O)CCC(=O)NNC(=O)CCC(=O)Nc1cccc(Cl)c1C,6.61
18,Cc1ccsc1C(=O)NCc1ccc(Cl)cc1,11.1
19,CCOC(=O)N1CCN(CC(O)COc2ccccc2C(C)C)CC1.Cl (centres unmarked),-8.87
20,CCc1ccc(NC(=O)C(=O)NCCN2CCN(Cc3ccc([N+](=O)[O-])cc3)CC2)cc1,-72.5
21,CC(C)CN(CC(C)C)C(=O)c1cccc(S(=O)(=O)N2CCc3ccccc32)c1,-24.9
22,CC(C)C[C@H]1CN=C(Nc2ccccc2)N1CC1CCC1,-30.2
23,O=C1N(C2CCCC2)C[C@@H]2C[C@@H](c3cccn3-c3nccs3)N3CCC[C@@]123,-66.6
24,Cc1ccc(CN2CCN(CC(C)C)C(CCO)C2)s1 (centres unmarked),-21.5

row,Structure (SMILES),"hERG current change (%, negative = inhibition) at 10uM [%]"
1,O=[N+]([O-])c1cc(C(F)(F)F)ccc1Sc1nccn1Cc1ccccc1,-30.3
2,COc1cc(OC)cc(C(=O)Nc2c(C)nn(-c3ccccc3)c2C)c1,-3.27
3,COc1ccccc1NC(=S)N1CCC(c2nc3cc(C)c(C)cc3[nH]2)CC1,-21
4,Cc1ccc(NC(=O)c2c(-c3ccccc3Cl)noc2C)nc1,1.56
5,CC(OC(=O)c1ccc(NS(=O)(=O)c2ccc3[nH]c(=O)[nH]c3c2)cc1)C(N)=O (centres unmarked),18.1
6,O=S1(=O)c2ccccc2N=NN1Cc1ccc(Cl)cc1,16.1
7,OC[C@H]1O[C@@H](n2cnc3c(NC4CCCC4)ncnc32)[C@H](O)[C@@H]1O,10.4
8,C=Cn1c(C(=O)O)ccc1-c1ccc(CC)cc1,-5.29
9,CC(=O)c1ccc(O)c(CSC2=NCCS2)c1,19.8
10,Cc1ccc(CNC(=O)CCC2CCCN(Cc3ccc4cccc(F)c4n3)C2)o1 (centres unmarked),-52.1
11,Cc1cnc(-c2nnc(N(C)C(=O)C3CCCO3)s2)cn1 (centres unmarked),2.91
12,Cn1c(SCC(=O)N2CCOCC2)nnc1-c1ccc2ncccc2c1,15.4
13,Cn1c(=O)c2c(nc(SCCN3CCOCC3)n2Cc2ccc(F)cc2)n(C)c1=O,-56
14,Cc1[nH]c2ccccc2c1C(=O)CN1CC(C)CC(C)C1 (centres unmarked),0.738
15,CCOc1ccc(/C(O)=C2/C(=O)C(=O)N(CCN(CC)CC)C2c2cccs2)cc1 (centres unmarked),8.37
16,COc1ccc2nc(N(CCN(C)C)C(=O)/C=C/c3cccs3)sc2c1.Cl,-55.1
17,COc1ccc(C(=O)NC(=S)NCc2cccnc2)cc1OC,-57.3
18,CCc1ccc(OCCCC(=O)NCc2ccco2)cc1,1.95
19,O=C(N1CCCCC1)N1CCN(S(=O)(=O)c2cccc([N+](=O)[O-])c2)CC1,-15.8
20,Cc1ccc(C(=O)Nc2ccc(N3CCN(S(C)(=O)=O)CC3)cc2)cc1,4.23
21,O=C(C1CCCN(S(=O)(=O)c2ccc(Br)cc2)C1)N1CCOCC1 (centres unmarked),-13.8
22,CC(Oc1cccc(Cl)c1)C(=O)Nc1nc(-c2ccccn2)cs1 (centres unmarked),4.19
23,O=C(Nc1ccc(C(=O)N2CCN(c3ccccc3F)CC2)cc1)C1=CSCCO1,-50.3
